Test results taken from PubChem BioAssay (NCI).
The panel holds about 83,000 compounds, 20% with a hit somewhere; the sample as a whole holds those more often.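 Cell lines were cultured in 96-well plates, exposed to a single compound concentration, and assessed for percent growth 48 hours later.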 Unmarked numbers belong to inactive results. Calls of active or inactive are those of the source. How the source made its calls: active means growth percent below 10; inactive means the rest.

These compounds were tested on SF-539 CNS (assay: NCI-60 one-dose screen, 48 h (100 = growth as untreated, 0 = no growth, -100 = all killed)). Conditions: 10 µM unless noted.
Work on COc1ccc(/C=C(\C#N)C(=O)N2c3ccccc3Sc3ccc(SC)cc32)cc1F yielded a growth of 96.7%. Work on Cc1ccc(NC(=O)CNc2cc(C(N)=O)cc(F)c2C)c(Cl)c1 yielded a growth of 89.8%. In the case of CNC(=O)c1cc(Oc2ccc3nc(NC(=O)c4cccc(OC(F)(F)F)c4)sc3c2)ccn1, the growth was 63.9%. Compound O=C1CCCC2=C1C(c1c[nH]c3ccc(Br)cc13)Cc1cc(Br)ccc1N2 (stereo not drawn) has a growth of 28.6%. In the case of COc1cc2oc(-c3cccc(C(=O)N[C@@H](CC(C)C)C(=O)OC(C)(C)C)c3)cc(=O)c2c(OC)c1OC, the growth was 88.6%. Work on NC(N)=Nc1ccc(Nc2cccc(Nc3ccc(Cl)c(C(F)(F)F)c3)c2)cn1 yielded a growth of 80.7%. Work on CC(=O)c1nnn(-c2c(C(=O)n3nc(C)cc3C)sc(=S)n2-c2ccccc2)c1C yielded a growth of 96.6%. CS(=O)(=O)Nc1cc(-c2ccc3ncc(C#N)c(N[C@H](CO)c4ccccc4)c3c2)cnc1Cl was tested, and the growth was 43.7%. COc1ccc(C(=O)CSc2nc3c(c(Nc4ccc(S(N)(=O)=O)cc4)n2)CCCC3)cc1 was tested, and the growth was 83.1%. For CCn1c(SCC(=O)Nc2cccc(C(=O)/C=C/c3ccc(Br)cc3)c2)nc2ccccc2c1=O, the growth was 91.4%. N#Cc1c(Nc2ccccc2)nn2c(-c3ccc([N+](=O)[O-])cc3)ccnc12 showed a growth of 100%. With O=C(CCn1c[n+](CC(=O)c2ccc(-c3ccccc3)cc2)c2ccccc21)Nc1cccc2cccnc12 the growth was 75.5%. Compound COc1ccc(OC)c(-c2nc(SCC(=O)c3ccc(Br)cc3)nc(Nc3ccc(S(N)(=O)=O)cc3)c2C#N)c1 has a growth of 28.4%. In the case of FC(F)(F)c1cc(Nc2cccc(Oc3ccc(NC4=NCCN4)nc3)c2)ccc1Cl, the growth was 51.6%. CCO/C=N/C1=C(C#N)C(c2ccc(OC)cc2)c2sc3c(CC)cccc3c2O1 (stereo not drawn) was tested, and the growth was 4.01% (active). With COc1ccc2c(c1)c(CC(=O)[Se]CCC#N)c(C)n2C(=O)c1ccc(Cl)cc1 the growth was -63.9% (active). In the case of CN(C)CCN(C)c1ccc2ncc(C#Cc3cncc(C(=O)Nc4ccc(CN5CCN(C)CC5)c(C(F)(F)F)c4)c3)n2n1, the growth was -9.03% (active). In the case of NC(=O)c1c(NC(=O)c2ccccc2C(F)(F)F)sc2c1CCC(=O)C2, the growth was 5.83% (active). With NC(N)=Nc1ccc(Oc2cccc(NC(N)=Nc3ccc(I)cc3F)c2)cc1 the growth was 62.6%. For COc1ccc(CCOc2cc3c(cc2OC)CCN(C(=O)NCc2cocn2)C3c2ccc(C)cc2C)cc1 (stereo not drawn), the growth was 1.43% (active). Compound CC(C)(C)c1ccc(C(=O)Nc2nc3ccc(O)cc3s2)cc1 has a growth of 38.1%. CC1(C)CC[C@]2(C(=O)N3CCOCC3)CC[C@]3(C)C(=CC[C@@H]4[C@@]5(C)C/C(=C/c6ccccn6)C(=O)C(C)(C)[C@@H]5CC[C@]43C)[C@@H]2C1 showed a growth of 94%. In the case of CCO/C=N/C1=C(C#N)C(c2ccc(F)cc2)c2sc3c(C)cccc3c2O1 (stereo not drawn), the growth was -10.1% (active). COc1cc(-c2nc(SC(C)C)n(C(C)C)c(=O)c2C#N)ccc1OCc1ccccc1 showed a growth of 64.6%. Compound CCCCCc1ccc(S(=O)(=O)Nc2cccc(-c3csc(NCCN4CCN(C)CC4)n3)c2)cc1 has a growth of 76.4%.

These compounds were tested on UACC-257 melanoma in the same assay as above. Conditions: 10 µM unless noted.
For CN1CCN(Cc2ccc(NC(=O)c3cncc(C#Cc4cnc5ccc(NCCCO)nn45)c3)cc2C(F)(F)F)CC1, the growth was -43.8% (active). For COC(=O)c1[nH]nc2c1C1(C(=O)N(C)c3ccccc31)C(C#N)=C(N)O2 (stereo not drawn), the growth was 103%. O=C(Cn1cc(-c2ccccc2)nn1)Nc1nc(-c2ccc(Cl)cc2)cs1 was tested, and the growth was 98.9%. Compound COc1cc(OC)c(S(N)(=O)=O)cc1C(C)=O has a growth of 102%. For COc1ccccc1N1CCN(C2=CC(=O)C(C)=C(C)C2=O)CC1, the growth was 96.4%. With NC(N)=Nc1ccc(Oc2cccc(Nc3ccc(Br)c(C(F)(F)F)c3)c2)cn1 the growth was -28.5% (active). Compound Cn1ccnc1C(=O)/C=C/c1ccc(CNC(=O)c2ccc(F)cc2)cc1 has a growth of 80.6%. Cc1c(Cl)cccc1S(=O)(=O)Nc1ccc2c(c1)C(=O)N(C1CCC(=O)NC1=O)C2=O (stereo not drawn) was tested, and the growth was 113%. NS(=O)(=O)c1ccc(-n2cc(-c3cccc(NC(=O)c4ccc(N5CCOCC5)c(C(F)(F)F)c4)c3)nn2)cc1 gave a growth of 82.5%. Compound CCc1cccc2c3c(sc12)C(c1ccc(OC)cc1)C(C#N)=C(/N=C/c1ccc(Cl)cc1)O3 (stereo not drawn) has a growth of 72%. Nc1ncc(-c2ccc3ncnc(N4CCc5cc(F)c(F)cc54)c3c2)cn1 was tested, and the growth was 45%. COc1c(N2CC3CCCNC3C2)c(F)cc2c(=O)c(C(=O)N/N=C/c3ccc(Br)cc3)cn(C3CC3)c12 (stereo not drawn) showed a growth of 100%. For O=C(NNc1nc2cc(F)c(F)cc2n2c(CN3CC4CNCC4C3)ccc12)c1ncccn1 (stereo not drawn), the growth was 8.25% (active). COc1ccc(/C=C(\C#N)C(=O)N2c3ccccc3Sc3ccc(SC)cc32)cc1F was tested, and the growth was 93.1%. Cc1ccc(NC(=O)CNc2cc(C(N)=O)cc(F)c2C)c(Cl)c1 gave a growth of 107%. With CNC(=O)c1cc(Oc2ccc3nc(NC(=O)c4cccc(OC(F)(F)F)c4)sc3c2)ccn1 the growth was 77.6%. With O=C1CCCC2=C1C(c1c[nH]c3ccc(Br)cc13)Cc1cc(Br)ccc1N2 (stereo not drawn) the growth was 80%. Compound COc1cc2oc(-c3cccc(C(=O)N[C@@H](CC(C)C)C(=O)OC(C)(C)C)c3)cc(=O)c2c(OC)c1OC has a growth of 112%. With NC(N)=Nc1ccc(Nc2cccc(Nc3ccc(Cl)c(C(F)(F)F)c3)c2)cn1 the growth was 42.9%. Compound CC(=O)c1nnn(-c2c(C(=O)n3nc(C)cc3C)sc(=S)n2-c2ccccc2)c1C has a growth of 101%. CS(=O)(=O)Nc1cc(-c2ccc3ncc(C#N)c(N[C@H](CO)c4ccccc4)c3c2)cnc1Cl showed a growth of 59.7%. Compound COc1ccc(C(=O)CSc2nc3c(c(Nc4ccc(S(N)(=O)=O)cc4)n2)CCCC3)cc1 has a growth of 109%. CCn1c(SCC(=O)Nc2cccc(C(=O)/C=C/c3ccc(Br)cc3)c2)nc2ccccc2c1=O was tested, and the growth was 96.3%. N#Cc1c(Nc2ccccc2)nn2c(-c3ccc([N+](=O)[O-])cc3)ccnc12 showed a growth of 95.3%. For O=C(CCn1c[n+](CC(=O)c2ccc(-c3ccccc3)cc2)c2ccccc21)Nc1cccc2cccnc12, the growth was 23.6%. In the case of COc1ccc(OC)c(-c2nc(SCC(=O)c3ccc(Br)cc3)nc(Nc3ccc(S(N)(=O)=O)cc3)c2C#N)c1, the growth was 56.9%. For FC(F)(F)c1cc(Nc2cccc(Oc3ccc(NC4=NCCN4)nc3)c2)ccc1Cl, the growth was 27%. Compound CCO/C=N/C1=C(C#N)C(c2ccc(OC)cc2)c2sc3c(CC)cccc3c2O1 (stereo not drawn) has a growth of 73.8%. For COc1ccc2c(c1)c(CC(=O)[Se]CCC#N)c(C)n2C(=O)c1ccc(Cl)cc1, the growth was 6.66% (active). Compound CN(C)CCN(C)c1ccc2ncc(C#Cc3cncc(C(=O)Nc4ccc(CN5CCN(C)CC5)c(C(F)(F)F)c4)c3)n2n1 has a growth of 107%. Compound NC(=O)c1c(NC(=O)c2ccccc2C(F)(F)F)sc2c1CCC(=O)C2 has a growth of 10.6%. Compound NC(N)=Nc1ccc(Oc2cccc(NC(N)=Nc3ccc(I)cc3F)c2)cc1 has a growth of 86.4%. In the case of COc1ccc(CCOc2cc3c(cc2OC)CCN(C(=O)NCc2cocn2)C3c2ccc(C)cc2C)cc1 (stereo not drawn), the growth was 38%. CC(C)(C)c1ccc(C(=O)Nc2nc3ccc(O)cc3s2)cc1 showed a growth of 31.8%. Work on CC1(C)CC[C@]2(C(=O)N3CCOCC3)CC[C@]3(C)C(=CC[C@@H]4[C@@]5(C)C/C(=C/c6ccccn6)C(=O)C(C)(C)[C@@H]5CC[C@]43C)[C@@H]2C1 yielded a growth of 59.6%. For CCO/C=N/C1=C(C#N)C(c2ccc(F)cc2)c2sc3c(C)cccc3c2O1 (stereo not drawn), the growth was 69%. COc1cc(-c2nc(SC(C)C)n(C(C)C)c(=O)c2C#N)ccc1OCc1ccccc1 showed a growth of 101%. CCCCCc1ccc(S(=O)(=O)Nc2cccc(-c3csc(NCCN4CCN(C)CC4)n3)c2)cc1 was tested, and the growth was 38.1%.
